Source: PubChem BioAssay (EPA / NIEHS)
Active and inactive are the calls of the source. The calls were made as follows: active = hit-call score of the fitted dose curve at least 0.9, where 1 is the maximum; inactive = score below 0.9.

These compounds were tested against Transcriptional activator Myb (Homo sapiens) (UniProt P10242) (assay: ATG_Myb_CIS: Attagene CIS-FACTORIAL HepG2 Assay for human Myeloblastosis (Myb) Proto-Oncogene Transcription Factor (AID 2282986)). Conditions: HepG2 Attagene CIS-FACTORIAL Myb reporter transcription; actives raise or lower the signal.
Protocol: ATG_CIS is a cell-based, multiplexed-readout assay that uses HepG2, a human liver cell line, with measurements taken at 24 hours after chemical dosing in a 24-well plate.ATG_Myb_CIS is one of 52 assay component(s) measured or calculated from the ATG_CIS assay. It is designed to make measurements of mRNA induction, a form of inducible reporter, as detected with fluorescence intensity signals by Reverse transcription polymerase chain reaction (RT-PCR) and Capillary electrophoresis technology.Data from the assay component ATG_Myb_CIS was analyzed into 1 assay endpoint. This assay endpoint, ATG_Myb_CIS, was analyzed with bidirectional fitting relative to DMSO as the negative control and baseline of activity. Using a type of inducible reporter, measures of mRNA for gain or loss-of-signal activity can be used to understand the reporter gene at the transcription factor-level as they relate to the gene MYB. Furthermore, this assay endpoint can be referred to as a primary readout, because this assay has produced multiple assay endpoints where this one serves a reporter gene function. To generalize the intended target to other relatable targets, this assay endpoint is annotated to the dna binding intended target family, where the subfamily is MYB proteins.
Human liver HepG2 cells are transiently transfected with multiple reporter transcription units (MRTUs) in 6-well plates using FuGene 6 reagent (Roche; 3 ml FuGene/1 mg DNA). The MRTU constructs are regulated by a cis-regulating element (promoter). […] A major difference between the CIS and TRANS system is that in CIS activities of endogenous TFs are measured, whereas the TRANS assay evaluates changes in activities of exogenous, chimeric NR-Gal4 proteins. […] At the end of 24 hour incubation, total RNA was isolated using TriZol reagent (Invitrogen). The isolated RNA is then reverse-transcribed using oligo(dT) primer and Mo-MLV reverse transcriptase (Invitrogen) with DNAse I (Ambion) treatment for 30 min. The one-tenth of the produced cDNA was amplified by PCR using Taq DNA polymerase (Invitrogen) and two reporter sequence-specific primers. The PCR products were fluorescently labeled by primer extension with 6-arboxyfluorescein (6-FAM) 5'-labeled reporter sequence-specific primer (2 min at 95 C, 20 s at 68 C and 10 min at 72 C) and these products were digested with 5U of HpaI (New England Biolabs) for 2h at 37 C. The fragments were purified using Qiaquick PCR columns (Qiagen), analyzed on an ABI 3130xL genetic analyzer (Applied Biosystems) with peak positions identified by using a set of X-rhodamine (ROX)-labeled MapMarker1000 molecular weight standards (BioVentures). The raw capillary electrophoresis data was processed using Attagraph software (Attagene).

Sequence of Transcriptional activator Myb (Homo sapiens) (P10242 whole entry, looked up): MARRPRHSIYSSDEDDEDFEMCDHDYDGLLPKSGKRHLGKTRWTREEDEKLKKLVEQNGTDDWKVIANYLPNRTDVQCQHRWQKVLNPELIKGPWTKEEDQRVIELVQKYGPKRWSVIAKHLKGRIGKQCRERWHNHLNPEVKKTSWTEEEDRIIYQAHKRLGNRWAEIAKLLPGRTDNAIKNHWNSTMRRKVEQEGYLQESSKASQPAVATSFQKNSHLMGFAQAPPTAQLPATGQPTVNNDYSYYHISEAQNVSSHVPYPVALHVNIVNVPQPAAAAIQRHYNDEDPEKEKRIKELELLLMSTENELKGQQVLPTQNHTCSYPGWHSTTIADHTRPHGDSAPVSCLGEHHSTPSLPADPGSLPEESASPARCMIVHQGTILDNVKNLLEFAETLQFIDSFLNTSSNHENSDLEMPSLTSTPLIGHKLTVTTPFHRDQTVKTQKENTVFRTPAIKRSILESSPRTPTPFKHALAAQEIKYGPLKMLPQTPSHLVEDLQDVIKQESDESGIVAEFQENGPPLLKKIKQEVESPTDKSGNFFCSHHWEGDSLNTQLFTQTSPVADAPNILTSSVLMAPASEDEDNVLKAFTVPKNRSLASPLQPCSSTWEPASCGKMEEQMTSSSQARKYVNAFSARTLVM

Question: Which AC50 does the source give for `COc1ccc(S(=O)(=O)N2C(=O)[C@@](c3ccccc3OC)(N3C[C@H](O)C[C@H]3C(=O)N(C)C)c3cc(Cl)ccc32)c(OC)c1` here?
Answer: 163 µM (active)

Question: With `CCCCCCOCCO` as the compound, how does the outcome read?
Answer: inactive

Question: Which outcome does the source give for `COCCOCCOC` here?
Answer: inactive

Question: How did the outcome turn out when `Cc1ccc(C)c(O)c1C` was run?
Answer: inactive

Question: With `Cc1ccc2ncccc2c1` as the compound, how does the outcome read?
Answer: inactive

Question: How did the outcome turn out when `Nc1ccccc1N` was run?
Answer: inactive

Question: For `Cc1cccc(C)c1O`, which outcome is on record?
Answer: inactive

Question: With `CC1(C)NC(=O)NC1=O` as the compound, how does the outcome read?
Answer: inactive

Question: With `CCCCC(CC)COC(=O)CC(C(=O)OCC(CC)CCCC)S(=O)(=O)O` (stereo not given) as the compound, how does the outcome read?
Answer: inactive

Question: For `CCCCCCCCCCC`, which outcome is on record?
Answer: inactive

Question: With `CC(=O)OCCOCCOCCOC(C)=O` as the compound, how does the outcome read?
Answer: inactive

Question: `c1cc(-c2ccncc2)ccn1` was tested. Which outcome did it give?
Answer: inactive

Question: How did the outcome turn out when `FC(F)(F)C(F)(F)C(F)(F)C(F)(F)C(F)(F)C(F)(F)CCI` was run?
Answer: inactive

Question: Which outcome does the source give for `Cc1cccc(Nc2cc(Cl)nc(SCC(=O)O)n2)c1C` here?
Answer: inactive

Question: With `Oc1ccc2c(c1)OC[C@@H](N1CCC(O)(c3ccc(F)cc3)CC1)[C@H]2O` as the compound, how does the outcome read?
Answer: inactive

Question: Which outcome does the source give for `Cc1ccc(Cl)cc1` here?
Answer: inactive

Question: How did the outcome turn out when `CCCCCCCC=O` was run?
Answer: inactive

Question: How did the outcome turn out when `NCC1(Cc2noc(=O)[nH]2)CCCCC1` was run?
Answer: inactive

Question: For `Cc1cc(=O)[nH]c(=S)[nH]1`, which outcome is on record?
Answer: inactive

Question: `Cc1c(C(=O)O)c(O)cc2c1C(=O)c1c(O)c([C@@H]3O[C@H](CO)[C@@H](O)[C@H](O)[C@H]3O)c(O)c(O)c1C2=O` was tested. Which outcome did it give?
Answer: inactive

Question: For `NC(=O)Cn1c(=O)cc(CCN2CCN(c3nccc4sccc34)CC2)c2ccc(F)cc21`, which outcome is on record?
Answer: inactive

Question: With `Nc1ccc2c(c1)C(=O)c1ccccc1C2=O` as the compound, how does the outcome read?
Answer: inactive

Question: For `O=C(O)CCCCC(=O)O`, which outcome is on record?
Answer: inactive

Question: `Cc1cc(NC(=O)C(=O)O)cc(C)c1Oc1ccc(O)c2c1CCC2` was tested. Which outcome did it give?
Answer: inactive

Question: `O=c1[nH]cc(F)c(=O)[nH]1` was tested. Which outcome did it give?
Answer: inactive

Question: With `COCCOC[C@H](CC1(C(=O)NC2CCC(C(=O)O)CC2)CCCC1)C(=O)Oc1ccc2c(c1)CCC2` (stereo not given in full) as the compound, how does the outcome read?
Answer: inactive

Question: How did the outcome turn out when `CC=Cc1ccc(O)c(OC)c1` was run?
Answer: inactive

Question: `CCCCCCCCCCCCCCCCCC(=O)O` was tested. Which outcome did it give?
Answer: inactive

Question: `CC(CO)OC(C)CO` (stereo not given) (tested in a mixture with another compound) was tested. Which outcome did it give?
Answer: inactive

Question: How did the outcome turn out when `C[Si]1(C)O[Si](C)(C)O[Si](C)(C)O[Si](C)(C)O1` was run?
Answer: inactive

Question: How did the outcome turn out when `CN1CCCC1=O` was run?
Answer: inactive

Question: `C[C@]12C=CC(=O)C=C1CC[C@@H]1[C@@H]2C(=O)C[C@@]2(C)[C@H]1CC[C@]2(O)C(=O)CO` was tested. Which outcome did it give?
Answer: inactive

Question: `Oc1ccc2ccccc2c1N=Nc1ccccc1` was tested. Which outcome did it give?
Answer: inactive

Question: Which outcome does the source give for `CCCCN(CCCC)CCCC` here?
Answer: inactive

Question: How did the outcome turn out when `COc1ccc(C)cc1N` was run?
Answer: inactive

Question: For `Cc1cccc([N+](=O)[O-])c1C`, which outcome is on record?
Answer: inactive

Question: With `COc1cc(S(=O)(=O)O)c(C)cc1N=Nc1c(O)ccc2cc(S(=O)(=O)O)ccc12` as the compound, how does the outcome read?
Answer: inactive

Question: With `COC(=O)c1ccc(O)cc1` as the compound, how does the outcome read?
Answer: inactive

Question: With `CCOc1ccc2c(c1)C(C)=CC(C)(C)N2` as the compound, how does the AC50 read?
Answer: 183 µM (active)

Question: Which outcome does the source give for `COc1cccc2c1C(=O)c1c(O)c3c(c(O)c1C2=O)C[C@@](O)(C(=O)CO)C[C@@H]3O[C@H]1C[C@H](N)[C@H](O)[C@H](C)O1` here?
Answer: inactive
